Experimental data as given in PubChem BioAssay (NCI).
This is part of a sample that, as a whole, favours compounds with a hit. Of some 79,000 tested, about 15% had one in any assay. Calls of active or inactive are those of the source. No stated cut-off is given here; in the data, active means growth inhibition above about 70%; inactive means the rest.

Key:
[1] = NCI Yeast Anticancer Drug Screen. Data for the rad52 strain (AID 147);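 further: 0% = growth of vehicle-treated control cultures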; conditions: S. cerevisiae rad52 mutant growth inhibition, stronger effect = higher value
Procedure, shortened: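 Yeast strain carrying a DNA damage repair alteration was exposed to test compounds. Growth inhibition was measured relative to vehicle-treated controls.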

[2] = NCI Yeast Anticancer Drug Screen. Data for the wt1 strain (AID 149);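 further: 0% = growth of vehicle-treated wt1 cultures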; conditions: S. cerevisiae wt1 strain (SPY 50644) growth inhibition, stronger effect = higher value
Procedure, shortened: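 wt1 yeast, compound-treated; % growth inhibition vs vehicle control.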

[3] = NCI Yeast Anticancer Drug Screen. Data for the rad50EPP+ strain (AID 151);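 further: 0% = growth of vehicle-treated control cultures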; conditions: S. cerevisiae rad50 mutant strain, stronger effect = higher value
Procedure, shortened: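 Yeast strain carrying rad50 alteration (rad50EPP+) exposed to compounds; growth inhibition measured relative to vehicle-treated controls.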

[4] = NCI Yeast Anticancer Drug Screen. Data for the mgt1 strain (AID 153); conditions: S. cerevisiae mgt1 mutant growth inhibition, stronger effect = higher value
Procedure, shortened: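 Yeast mgt1 strain (DNA repair/cell-cycle alteration panel) exposed to compounds; growth inhibition measured relative to vehicle-treated controls.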

[5] = NCI Yeast Anticancer Drug Screen. Data for the rad50 strain (AID 155);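 further: 0% = growth of vehicle-only cultures of the same strain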; conditions: S. cerevisiae rad50 strain growth inhibition, stronger effect = higher value
Procedure, shortened: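 Genetically altered yeast (DNA repair pathway); compound treatment; growth inhibition vs vehicle ctrl.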

[6] = NCI Yeast Anticancer Drug Screen. Data for the mec2-1 strain (AID 157); conditions: S. cerevisiae mec2-1 strain, stronger effect = higher value
Procedure, shortened: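 mec2-1 yeast strain, carrying an alteration in DNA damage repair or cell cycle control, was exposed to compounds; growth inhibition was measured relative to vehicle-treated controls.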

[7] = NCI Yeast Anticancer Drug Screen. Data for the rad14 strain (AID 159);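 further: 0% = growth of vehicle-treated control cultures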; conditions: S. cerevisiae rad14 strain growth inhibition, stronger effect = higher value
Procedure, shortened: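 Test compounds were applied to a repair-deficient yeast strain. Its growth was then compared with that of cultures given vehicle alone, and inhibition was expressed relative to those controls.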

[8] = NCI Yeast Anticancer Drug Screen. Data for the sgs1 mgt1 strain (AID 161);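 further: 0% = growth of cultures given vehicle only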; conditions: S. cerevisiae sgs1 mgt1 strain, stronger effect = higher value
Procedure, shortened: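 Percent growth inhibition was derived by comparing compound-exposed mutant yeast with vehicle-exposed cultures. The strain carries alterations in DNA damage repair.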

[9] = NCI Yeast Anticancer Drug Screen. Data for the CLN2oe strain (AID 163);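 further: 0% = growth of vehicle-only control cultures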; conditions: S. cerevisiae CLN2oe strain, stronger effect = higher value
Procedure, shortened: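 Yeast cells carrying a defined cell-cycle control alteration were exposed to test compounds. Growth inhibition was scored against vehicle-treated control cultures.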

[10] = NCI Yeast Anticancer Drug Screen. Data for the cln2 rad14 strain (AID 165);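 further: 0% = growth equal to vehicle treated cultures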; conditions: S. cerevisiae cln2 rad14 strain, stronger effect = higher value
Procedure, shortened: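 Yeast carrying cln2 and rad14 alterations (cell cycle control and DNA damage repair) were exposed to compounds. Growth inhibition was measured against vehicle-treated controls.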

[11] = NCI Yeast Anticancer Drug Screen. Data for the bub3 strain (AID 167); conditions: S. cerevisiae bub3 mutant strain, stronger effect = higher value
Procedure, shortened: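 Yeast carrying a defined mutation is treated with each compound, and growth is compared with that of vehicle-exposed cells to give inhibition.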

[12] = NCI Yeast Anticancer Drug Screen. Data for the wt2 strain (AID 169);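 further: 0% = growth of vehicle-treated yeast cultures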; conditions: S. cerevisiae wt2 strain growth inhibition, stronger effect = higher value
Procedure, shortened: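 Yeast cells were exposed to test compounds, and growth inhibition was measured relative to vehicle-treated controls.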

[13] = NCI Yeast Anticancer Drug Screen. Data for the mlh1 strain (AID 171);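 further: 0% = growth of vehicle-treated control cultures of the same strain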; conditions: S. cerevisiae mlh1 strain growth inhibition, stronger effect = higher value
Procedure, shortened: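 Yeast carrying a defined genetic alteration in DNA damage repair or cell cycle control were exposed to test compounds. Growth inhibition was measured relative to vehicle-treated controls.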

[14] = NCI Yeast Anticancer Drug Screen. Data for the sgs1 strain (AID 173);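 further: 0% = growth of vehicle-only control cultures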; conditions: S. cerevisiae sgs1 mutant, stronger effect = higher value
Procedure, shortened: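 Yeast mutant strains carrying defined defects in DNA damage repair or cell cycle control were exposed to test compounds. Growth inhibition was scored against vehicle-treated controls.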

[15] = NCI Yeast Anticancer Drug Screen. Data for the mlh1 rad18 strain (AID 175); conditions: S. cerevisiae mlh1 rad18 strain growth inhibition, stronger effect = higher value
Procedure, shortened: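 Growth inhibition of the yeast strain was measured after compound exposure and expressed relative to vehicle-treated controls. The strain carries defined defects in DNA damage repair.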

[16] = NCI Yeast Anticancer Drug Screen. Data for the rad18 strain (AID 177); conditions: S. cerevisiae rad18 mutant growth inhibition, stronger effect = higher value
Procedure, shortened: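 Yeast carrying a defined DNA damage repair alteration were exposed to compounds. Growth inhibition was expressed relative to vehicle-treated controls.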

[17] = at 5.0 µM (retest, dose inferred, filed as 0.5)
[18] = at 50.0 µM (retest, dose inferred, filed as 5.0)

Measured: growth inhibition

O=[N+]([O-])c1cccc2nc3ccccc3c(NCCCN3CCOCC3)c12
inactive: [2]; at 1.2 µM -8% | [2]; at 3.7 µM 38% | [3]; at 1.2 µM 19% | [3]; at 3.7 µM 46% | [4]; at 1.2 µM 16% | [4]; at 3.7 µM 43% | [9]; at 1.2 µM -7% | [9]; at 3.7 µM 46% | [11]; at 1.2 µM -14% | [11]; at 3.7 µM 0% | [11]; [17] 0% | [11]; at 11.0 µM 53% | [12]; at 1.2 µM -1% | [12]; at 3.7 µM 19% | [13]; at 1.2 µM 16% | [13]; at 3.7 µM 54%
active: [1]; at 1.2 µM 95% | [1]; at 3.7 µM 97% | [1]; at 11.0 µM 98% | [1]; at 33.0 µM 98% | [1]; at 100.0 µM 98% | [2]; at 11.0 µM 90% | [2]; at 33.0 µM 97% | [2]; at 100.0 µM 98% | [3]; at 11.0 µM 76% | [3]; at 33.0 µM 92% | [3]; at 100.0 µM 96% | [4]; at 11.0 µM 91% | [4]; at 33.0 µM 97% | [4]; at 100.0 µM 98% | [5]; at 1.2 µM 89% | [5]; at 3.7 µM 94% | [5]; [17] 85% | [5]; at 11.0 µM 96% | [5]; at 33.0 µM 97% | [5]; [18] 97% | [5]; at 50.0 µM 96% | [5]; at 100.0 µM 98% | [6]; at 1.2 µM 90% | [6]; at 3.7 µM 97% | [6]; [17] 91% | [6]; at 11.0 µM 98% | [6]; at 33.0 µM 99% | [6]; [18] 99% | [6]; at 50.0 µM 97.3% | [6]; at 100.0 µM 99% | [7]; at 1.2 µM 98% | [7]; at 3.7 µM 98% | [7]; at 11.0 µM 98% | [7]; at 33.0 µM 98% | [7]; at 100.0 µM 98% | [8]; [17] 92% | [8]; [18] 98% | [8]; at 50.0 µM 96.9% | [9]; at 11.0 µM 92% | [9]; at 33.0 µM 96% | [9]; at 100.0 µM 99% | [10]; [17] 98% | [10]; [18] 99% | [10]; at 50.0 µM 98.4% | [11]; at 33.0 µM 93% | [11]; [18] 97% | [11]; at 50.0 µM 90.1% | [11]; at 100.0 µM 98% | [12]; at 11.0 µM 76% | [12]; at 33.0 µM 96% | [12]; at 100.0 µM 98% | [13]; at 11.0 µM 94% | [13]; at 33.0 µM 98% | [13]; at 100.0 µM 99% | [14]; at 1.2 µM 91% | [14]; at 3.7 µM 94% | [14]; at 11.0 µM 96% | [14]; at 33.0 µM 97% | [14]; at 100.0 µM 98% | [15]; [17] 95% | [15]; [18] 98% | [15]; at 50.0 µM 98.2% | [16]; at 1.2 µM 96% | [16]; at 3.7 µM 96% | [16]; at 11.0 µM 97% | [16]; at 33.0 µM 97% | [16]; at 100.0 µM 99%
